# Compounds without any hit were thinned out: in the full panel of roughly 79,000, 15% have a hit. A number with no mark means an inactive call. Activity calls are given as the source filed them. Rule as the data show it: active = growth inhibition above about 70%; inactive = the rest.
# How the values were obtained:
# [1] = NCI Yeast Anticancer Drug Screen. Data for the rad50 strain (AID 155);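 also: 0% = growth of vehicle-only cultures of the same strain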; conditions: S. cerevisiae rad50 strain growth inhibition; at 50.0 µM; active compounds read high
# Summary of the method: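 Readout: growth inhibition relative to vehicle-treated cultures. Compound exposure was carried out in a genetically defined yeast strain deficient in DNA damage repair.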
# [2] = NCI Yeast Anticancer Drug Screen. Data for the mec2-1 strain (AID 157); conditions: S. cerevisiae mec2-1 strain, at 50.0 µM, active compounds read high
# Summary of the method: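 Using mec2-1 yeast: add compound, measure growth, express inhibition versus vehicle-treated cultures.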
# [3] = NCI Yeast Anticancer Drug Screen. Data for the sgs1 mgt1 strain (AID 161);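 also: 0% = growth of cultures given vehicle only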; conditions: S. cerevisiae sgs1 mgt1 strain, at 50.0 µM, active compounds read high
# Summary of the method: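 Compounds are added to genetically altered yeast, and growth is compared with cultures given vehicle alone to give percent inhibition.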
# [4] = NCI Yeast Anticancer Drug Screen. Data for the cln2 rad14 strain (AID 165);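 also: 0% = growth equal to vehicle treated cultures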; conditions: S. cerevisiae cln2 rad14 strain, at 50.0 µM, active compounds read high
# Summary of the method: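 Yeast strain cln2 rad14, bearing defects in cell cycle control and DNA repair, serves as the test system; values reflect growth inhibition compared with vehicle.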
# [5] = NCI Yeast Anticancer Drug Screen. Data for the bub3 strain (AID 167); conditions: S. cerevisiae bub3 mutant strain, at 50.0 µM, active compounds read high
# Summary of the method: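 Readout: yeast growth inhibition, expressed relative to vehicle-only wells. The test organism is a mutant strain from a panel with lesions in DNA repair or checkpoint genes.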
# [6] = NCI Yeast Anticancer Drug Screen. Data for the mlh1 rad18 strain (AID 175); conditions: S. cerevisiae mlh1 rad18 strain growth inhibition; at 50.0 µM; active compounds read high
# Summary of the method: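 Steps: expose repair-defective yeast to compound; measure growth; express inhibition against vehicle-treated controls.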
SMILES,growth inhibition [1],growth inhibition [2] [%],growth inhibition [3],growth inhibition [4] [%],growth inhibition [5] [%],growth inhibition [6] [%]
CN1CCC(O)(/C=C\C2(O)CCN(C)CC2)CC1,-10.9%,21.7,20.1%,-3.95,3.65,-22.1
C/C(=N/NC(=S)N1CCCCC1)c1ccccc1O,-17.4%,-41.7,1.55%,4.4,-10.6,-5.75
CC1CCCCC1(C)O (stereo not given),23.9%,34.6,-19.4%,1.75,9,11.4
CCOC(=O)c1nnc2cc(-c3ccccc3)nn2c1C,6.65%,0.6,18.1%,25.4,41.4,28.6
NS(=O)(=O)c1ccc(N2C(=O)C(=O)N(c3ccccc3)C2=S)cc1,-15.8%,-11.9,-16.2%,-39.4,-3.75,-20.5
CCCC(C)C(O)C(C)C (stereo not given),1.25%,-19.8,-5.1%,3.6,8.7,-18.7
O=C1/C(=C/c2ccc([N+](=O)[O-])cc2)CCCc2ccccc21,11.1%,6.8,22.9%,-22.3,-0.95,21.9
Cc1cc(Br)ccc1C1=C(O)C(=O)NC1=O,5.55%,-10.4,10.7%,-32.3,-1.7,-5.4
COC(=O)C1=CO[C@@H](O)[C@@H]2C(C)OC(=O)C[C@H]12 (stereo not given in full),-8.5%,-28.3,-6.9%,3.2,-10.8,-15.2
O=C1CC2C(=O)N(Cc3ccccc3)C1C(S(=O)(=O)c1ccccc1)C2S(=O)(=O)c1ccccc1 (stereo not given),10.4%,9.4,2.75%,26.9,-8.7,23.9
Cc1ccc(S(=O)(=O)/C(C#N)=C/NC(=S)Nc2ccc(S(N)(=O)=O)cc2)cc1,12.5%,-21.2,-4.1%,-6.85,-10.7,-10.9
O=C(NCCNCCO)N/N=C/c1ccccc1,-0.2%,-34.4,-15.9%,-7.75,-39,-0.65
O=C1CCCC1C(=O)c1ccccc1.O=C1CCCC1C(=O)c1ccccc1.[Cu] (stereo not given),70.9% (active),22.1,88.5% (active),23.7,-2,52.9
CC1(C#N)N(C(=O)c2ccccc2)c2ccccc2N1C(=O)c1ccccc1,18.6%,50.2,46.2%,27.2,36,24.9
CCCCCCCCCCCCCCCCCC(=O)N/N=C/c1cc(OC)ccc1OC,1.55%,0.05,-0.05%,-25.2,-0.6,-28.9
NC(=O)/C(=N/O)c1ccccc1,-1.85%,13.2,1.7%,1.25,-1.2,-7.6
CC1(C)OC(=O)C=C([O-])O1.CC1(C)OC(=O)C=C([O-])O1.CC[O-].CC[O-].[Ti+4],-20.8%,-36.2,3.6%,-8.95,-11.7,-3.15
C#Cc1cccc(N=Cc2cc(Br)cc(OC)c2O)c1,-23.4%,-6.7,1.3%,4.8,5,3.95
CC1=NN2C(=O)C(C)SC2=NC(C)(C)C1 (stereo not given),-5.6%,-17.9,-3.15%,29.2,-8.2,-16.3
CCOC(=O)c1ccc(NC(=O)Oc2ccc(SC)cc2)cc1,8.2%,-5.25,0.4%,8.95,23.4,6.9

# — PubChem BioAssay (NCI)
